The nature of assay [1]: small molecules captured by biotinylated probe aFSTL3 – biochemical, small-molecule microarray, fluorescence 635/667, stem cell growth factor project, primary screen (AID 1064).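 Also: measures binding of the biotinylated anti-FSTL3 antibody to printed compounds.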 The conditions noted are these: higher = more signal.
The nature of assay [2]: binders from COS7 lysate, DM2A8 probe, primary screen, torsin A project, cell lysate, small-molecule microarray, fluorescence 635/667 (AID 1065). The conditions noted are these: higher = more signal, COS7 lysate expressing mutant human TOR1A.
A short description of assay [3]: small molecules captured by biotinylated probe aFGF2 – biochemical, small-molecule microarray, fluorescence 635/667, stem cell growth factor project, primary screen (AID 1067).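 Also: measures binding of biotinylated aFGF2 protein to printed compounds on slides; z-score merges feature fluorescence and signal-to-noise across triplicate slides.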 The conditions noted are these: higher = more signal.
Assay [4] is described as follows: small molecules captured by biotinylated probe aFGF10 – biochemical, small-molecule microarray, fluorescence 635/667, stem cell growth factor project, primary screen (AID 1071).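 Also: score merges 667 nm spot intensity and signal to noise from triplicate slides.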 The conditions noted are these: higher = more signal.
Assay [5] deals with Neurogenic locus notch homolog protein 2 (Homo sapiens) (UniProt Q04721). Nature of the assay: small molecules binding Notch2 protein – biochemical, small-molecule microarray, 635 nm fluorescence, stem cell growth factors, primary screen (AID 1073). To be noted: higher = more signal.
For assay [6], the target named is Pro-neuregulin-1, membrane-bound isoform (Homo sapiens) (UniProt Q02297). Nature of the assay: small molecules binding neuregulin-1 protein – biochemical, small-molecule microarray, fluorescence 635/667, psychiatric disease protein project, primary screen (AID 1075).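 Also: score combines 667 nm spot fluorescence with signal to noise.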 To be noted: NRG1 binding, 635 nm fluorescence, higher = more signal.
For assay [7], the system named is Neuregulin-1 EGF-like domain. Nature of the assay: small molecules binding NRG1 EGF domain – biochemical, small-molecule microarray, 635 nm fluorescence, primary screen (AID 1081).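 Also: binding of the protein to compounds printed on small-molecule microarray slides.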 To be noted: higher = more signal.
A short description of assay [8]: FRG1 expression reporter modulators in myotubes – cell-based, C2C12 myotubes, firefly/Renilla luciferase, luminescence, FRG1 inhibition for FSHD, primary screen (AID 1084). To be noted: FRG1 promoter luciferase, higher = more signal, called active from +8 up or from −8 down.
The nature of assay [9]: small molecules captured by biotinylated probe aFST – biochemical, small-molecule microarray, fluorescence 635/667, stem cell growth factor project, primary screen (AID 1086).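 Also: score merges 667 nm fluorescence with signal-to-noise of each printed compound spot.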 The conditions noted are these: higher = more signal.
Assay [10] is described as follows: binders of probe aHhip on microarray, primary screen, stem cell growth factor project, biochemical, small-molecule microarray, fluorescence 635/667 (AID 1087).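 Also: score merges spot fluorescence at 667nm with spot signal to noise ratio.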 To be noted: higher = more signal.
Assay [11] deals with PRMT1 (protein arginine N-methyltransferase 1). Nature of the assay: small molecules binding arginine methyltransferase PRMT1 – biochemical, small-molecule microarray, 635 nm fluorescence, primary screen (AID 1088).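 Also: binding of Prmt1 protein to compounds spotted on small-molecule microarray slides.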 The conditions noted are these: higher = more signal.
A short description of assay [12]: growth effects on S. cerevisiae YJM789 – YJM789 clinical isolate, OD600, 24 h, basal, primary screen (AID 1089).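 Also: growth of clinical yeast isolate S. cerevisiae YJM 789 seeded 1000 cells per well; test concentration not given here.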 To be noted: higher = more signal, called active from +8 up or from −8 down.
The nature of assay [13]: S. pombe growth modifiers, basal conditions – strain 972, OD600, 24 h, no modulator, primary screen (AID 1090).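 Also: basal condition with compound alone and no growth modifier present; test concentration not given here.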 The conditions noted are these: S. pombe 972 growth, higher = more signal, called active from +8 up or from −8 down.
Assay [14] is described as follows: budding yeast growth modifiers under rapamycin – strain BY4716, OD600, 96 h, primary screen (AID 1091). Also: test concentration not given here. To be noted: S. cerevisiae BY4716 + rapamycin, higher = more signal, called active from +8 up or from −8 down.
The target of assay [15] is Torsin-1A-interacting protein 2 (Homo sapiens) (UniProt Q8NFQ8). The experiment in a line: small molecules binding lysate-expressed LULL1 – cell lysate, human LULL1 lysate, 635/667 nm fluorescence, primary screen (AID 1092).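 Also: probe is lysate of COS7 cells overexpressing human LULL1; score merges per-feature 667 nm fluorescence with signal-to-noise.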 The conditions noted are these: small-molecule microarray, hLULL1 lysate binding, 635 nm fluorescence; higher = more signal.
A short description of assay [16]: optical density change of DRC41 E. coli – strain DRC41, OD650, 24 h, E. coli filamentation project, primary screen (AID 1093).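 Also: MC1000 strain lacking acrAB efflux and sulA so SOS filamentation is blocked; test concentration not given here.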 To be noted: E. coli DRC41 growth, higher = more signal, called active from +8 up or from −8 down.
Assay [17] can be described thus: probe aLefty2 binding to arrayed compounds – biochemical, biotinylated probe, 635/667 nm fluorescence, primary screen (AID 1094).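 Also: score merges spot fluorescence near 667 nm with spot signal-to-noise ratio.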 The conditions noted are these: small-molecule microarray, higher = more signal.
For assay [18], the system named is Noggin (protein binding on small-molecule microarray). Nature of the assay: small molecules binding Noggin protein – biochemical, 635/667 nm fluorescence, primary screen (AID 1095).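 Also: score merges 667 nm feature fluorescence with signal to noise over triplicate slides.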 To be noted: 635 nm fluorescence, higher = more signal.
The target in assay [19] is Neurogenic locus notch homolog protein 3 (Homo sapiens) (UniProt Q9UM47). The experiment in a line: small molecules binding NOTCH3 protein – biochemical, 635/667 nm fluorescence, primary screen (AID 1096). The conditions noted are these: small-molecule microarray, 635 nm fluorescence, higher = more signal.
The nature of assay [20]: probe aEGFR binding to arrayed compounds – biochemical, biotinylated probe, 635/667 nm fluorescence, primary screen (AID 1097).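 Also: probe is a biotinylated anti-EGFR antibody binding compounds printed on slides; score combines fluorescence near 667 nm and signal to noise of each spot.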 To be noted: small-molecule microarray, higher = more signal.

The source made the active and inactive calls.

Drawing on PubChem BioAssay, this text covers composite z-score and z-score for five molecules.

Sequence of Neurogenic locus notch homolog protein 3 (Homo sapiens) (Q9UM47 whole entry, looked up): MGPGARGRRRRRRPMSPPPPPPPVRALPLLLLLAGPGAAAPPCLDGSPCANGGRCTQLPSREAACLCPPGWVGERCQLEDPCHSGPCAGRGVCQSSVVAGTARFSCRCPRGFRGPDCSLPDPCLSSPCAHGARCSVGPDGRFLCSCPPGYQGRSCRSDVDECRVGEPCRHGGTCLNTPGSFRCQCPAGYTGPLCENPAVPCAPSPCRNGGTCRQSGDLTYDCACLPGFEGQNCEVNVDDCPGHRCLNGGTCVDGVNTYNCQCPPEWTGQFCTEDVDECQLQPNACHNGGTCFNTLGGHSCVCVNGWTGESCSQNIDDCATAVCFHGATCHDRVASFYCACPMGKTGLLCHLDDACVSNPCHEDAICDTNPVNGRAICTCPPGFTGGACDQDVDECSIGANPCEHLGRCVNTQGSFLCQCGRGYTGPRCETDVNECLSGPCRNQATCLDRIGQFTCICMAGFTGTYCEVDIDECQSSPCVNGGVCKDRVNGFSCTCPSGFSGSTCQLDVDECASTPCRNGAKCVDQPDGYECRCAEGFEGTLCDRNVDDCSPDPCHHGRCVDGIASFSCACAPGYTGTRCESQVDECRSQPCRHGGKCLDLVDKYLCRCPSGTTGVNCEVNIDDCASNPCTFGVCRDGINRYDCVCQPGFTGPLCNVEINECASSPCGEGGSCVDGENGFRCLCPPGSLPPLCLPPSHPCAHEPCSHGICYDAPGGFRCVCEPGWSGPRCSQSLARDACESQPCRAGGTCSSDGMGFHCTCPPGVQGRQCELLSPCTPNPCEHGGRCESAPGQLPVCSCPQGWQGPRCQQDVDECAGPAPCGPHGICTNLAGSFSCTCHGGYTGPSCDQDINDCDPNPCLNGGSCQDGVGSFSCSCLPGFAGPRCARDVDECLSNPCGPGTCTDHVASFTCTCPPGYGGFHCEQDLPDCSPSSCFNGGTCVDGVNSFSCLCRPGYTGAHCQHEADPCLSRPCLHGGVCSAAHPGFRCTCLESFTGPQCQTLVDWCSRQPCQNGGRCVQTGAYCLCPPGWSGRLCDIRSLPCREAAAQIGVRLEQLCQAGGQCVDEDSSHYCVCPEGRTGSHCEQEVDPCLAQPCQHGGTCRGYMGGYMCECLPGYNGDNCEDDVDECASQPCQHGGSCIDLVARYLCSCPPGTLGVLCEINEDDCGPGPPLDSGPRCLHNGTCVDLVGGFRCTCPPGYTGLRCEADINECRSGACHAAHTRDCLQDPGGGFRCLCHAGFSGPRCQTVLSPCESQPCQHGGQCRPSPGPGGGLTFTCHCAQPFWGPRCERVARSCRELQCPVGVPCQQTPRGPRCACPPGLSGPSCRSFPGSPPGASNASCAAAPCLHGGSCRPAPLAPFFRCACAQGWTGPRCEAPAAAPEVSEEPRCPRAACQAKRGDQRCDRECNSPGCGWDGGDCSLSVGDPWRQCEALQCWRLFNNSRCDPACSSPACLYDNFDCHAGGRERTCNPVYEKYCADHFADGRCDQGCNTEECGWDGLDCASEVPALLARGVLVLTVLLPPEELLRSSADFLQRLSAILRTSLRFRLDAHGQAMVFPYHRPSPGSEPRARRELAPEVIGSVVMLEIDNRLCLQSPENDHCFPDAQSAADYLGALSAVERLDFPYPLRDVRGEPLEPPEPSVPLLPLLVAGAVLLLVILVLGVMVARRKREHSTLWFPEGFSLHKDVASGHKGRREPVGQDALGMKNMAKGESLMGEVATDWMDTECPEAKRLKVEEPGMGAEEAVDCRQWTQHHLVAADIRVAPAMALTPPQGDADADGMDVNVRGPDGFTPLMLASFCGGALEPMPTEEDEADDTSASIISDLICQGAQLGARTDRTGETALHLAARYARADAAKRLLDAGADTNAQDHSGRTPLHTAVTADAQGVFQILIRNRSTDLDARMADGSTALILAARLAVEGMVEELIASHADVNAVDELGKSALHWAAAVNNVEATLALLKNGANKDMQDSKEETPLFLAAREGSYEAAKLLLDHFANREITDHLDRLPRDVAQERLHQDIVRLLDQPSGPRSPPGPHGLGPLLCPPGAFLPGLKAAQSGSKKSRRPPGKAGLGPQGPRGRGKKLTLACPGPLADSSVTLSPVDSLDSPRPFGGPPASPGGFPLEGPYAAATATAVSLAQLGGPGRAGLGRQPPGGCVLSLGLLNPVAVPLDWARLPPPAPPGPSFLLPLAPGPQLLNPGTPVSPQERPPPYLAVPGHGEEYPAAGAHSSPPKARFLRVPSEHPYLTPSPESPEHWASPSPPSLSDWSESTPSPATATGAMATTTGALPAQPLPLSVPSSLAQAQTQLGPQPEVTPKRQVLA
Sequence of Torsin-1A-interacting protein 2 (Homo sapiens) (Q8NFQ8 whole entry, looked up): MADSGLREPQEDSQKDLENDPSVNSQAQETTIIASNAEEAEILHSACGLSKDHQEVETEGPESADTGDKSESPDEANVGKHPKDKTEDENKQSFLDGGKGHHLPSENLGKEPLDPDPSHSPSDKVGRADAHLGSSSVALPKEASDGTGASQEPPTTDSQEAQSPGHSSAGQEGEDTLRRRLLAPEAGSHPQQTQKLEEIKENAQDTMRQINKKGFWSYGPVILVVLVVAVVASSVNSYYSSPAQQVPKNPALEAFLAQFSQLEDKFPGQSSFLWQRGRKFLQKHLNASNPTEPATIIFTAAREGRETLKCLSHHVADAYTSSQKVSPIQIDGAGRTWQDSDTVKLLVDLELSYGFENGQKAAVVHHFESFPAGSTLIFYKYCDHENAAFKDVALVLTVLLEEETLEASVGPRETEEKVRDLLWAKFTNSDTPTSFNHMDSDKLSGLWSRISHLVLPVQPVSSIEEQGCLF
Sequence of Pro-neuregulin-1, membrane-bound isoform (Homo sapiens) (Q02297 whole entry, looked up, the tested form may be a part, canonical isoform): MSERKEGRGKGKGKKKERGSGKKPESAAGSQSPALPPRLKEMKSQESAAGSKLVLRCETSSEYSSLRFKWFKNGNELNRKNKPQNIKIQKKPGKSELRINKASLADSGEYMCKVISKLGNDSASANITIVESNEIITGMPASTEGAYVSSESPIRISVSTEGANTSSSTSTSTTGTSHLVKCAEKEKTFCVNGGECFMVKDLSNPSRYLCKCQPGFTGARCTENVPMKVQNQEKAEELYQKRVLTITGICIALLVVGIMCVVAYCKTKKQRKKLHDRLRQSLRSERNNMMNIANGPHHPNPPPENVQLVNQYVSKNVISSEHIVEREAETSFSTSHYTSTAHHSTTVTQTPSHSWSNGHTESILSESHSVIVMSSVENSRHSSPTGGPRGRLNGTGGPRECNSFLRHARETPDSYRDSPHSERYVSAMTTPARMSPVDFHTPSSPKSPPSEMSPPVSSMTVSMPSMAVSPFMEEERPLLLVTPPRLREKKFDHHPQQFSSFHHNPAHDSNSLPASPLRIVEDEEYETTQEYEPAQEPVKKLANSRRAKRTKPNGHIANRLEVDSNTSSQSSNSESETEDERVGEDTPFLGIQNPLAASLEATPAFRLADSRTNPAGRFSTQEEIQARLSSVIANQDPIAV

For `C=C(CCCC)C(=O)CC[C@H](OC(C)=O)c1ccc(OCCO)cc1`, the composite z-score is -0.222 in assay [1]; -0.0212 in [2]; -0.214 in assay [3]; -0.253 in [4]; -0.989 in assay [5]; -0.189 in assay [6]. Further, the composite z-score is -0.67 in [7]; -0.358 in [9]; 3.01 in assay [10]; -0.0507 in assay [11]; -0.835 in assay [15]; -0.269 in assay [17]. For the same molecule, the composite z-score is -0.469 in assay [18], -0.829 in [19] and -0.16 in assay [20]. The z-score was 0.38 (inactive) in [8]; -1.62 (inactive) in assay [12]; -6.78 (inactive) in assay [13]; -2.54 (inactive) in assay [14]; 2.19 (inactive) in assay [16].

Take `COCCOC(=O)N1C(=O)[C@@]2(c3cc(C#Cc4ccc(OC)cc4)ccc31)[C@H](c1ccc(OCCO)cc1)N1[C@H](c3ccccc3)[C@H](c3ccccc3)OC(=O)[C@H]1[C@@H]2C(=O)Nc1nc2ccccc2s1`: the composite z-score was -0.118 in assay [1]; 0.247 in assay [2]; -0.0262 in assay [3]; 0.39 in [4]; 1.21 in [5]; 0.864 in assay [6]. The composite z-score was 0.718 in assay [7]; -0.0352 in assay [9]; 0.0695 in assay [10]; 1.14 in [11]; 2.2 in assay [15]; 0.188 in assay [17]. In addition, the composite z-score is 0.55 in assay [18], 0.95 in [19] and -0.0437 in assay [20]. The z-score in assay [8] was 2.99 (inactive); in assay [12], 1.77 (inactive); in assay [13] it was 1.43 (inactive); in assay [14], 1.96 (inactive); in assay [16], 1.82 (inactive).

Turning to `COCC1=C2[C@@H](CCc3ccccc3)OB(O)C[C@@H]2[C@@H]2C(=O)N(C)C(=O)[C@@H]2C1`, the composite z-score in assay [1] was -0.136; in assay [2], 0.0288; in [3], -0.164; in assay [4], 0.511; in [5] it was 0.21; in [6] it was -0.295. In addition, the composite z-score was 0.843 in assay [7]; -0.0464 in assay [9]; -0.0618 in assay [10]; -0.0522 in assay [11]; 0.332 in assay [15]; -0.0141 in assay [17]. For the same molecule, the results for the composite z-score in [18], in assay [19] and in assay [20] were 0.0638, 0.183 and -0.131, respectively. For the same molecule, the z-score in assay [8] was -3.25 (inactive); in [12], -0.31 (inactive); in assay [13], -1.56 (inactive); in assay [14] it was -0.53 (inactive); in [16], -0.817 (inactive).

Turning to `C=CC[C@H](OC(=O)Nc1ccc(SC)cc1)c1ccc(OCCO)cc1`, the composite z-score in [1] is 0.339; in assay [2], 0.0366; in assay [3], -0.107; in [4], -0.85; in assay [5], -1.2; in assay [6], 0.958. The composite z-score in assay [7] was 1.07; in [9] it was -0.413; in assay [10] it was -0.0994; in [11] it was -0.693; in assay [15] it was 0.639; in assay [17] it was -0.15. The results for the composite z-score in assay [18], in assay [19] and in assay [20] were 0.732, 0.201 and -0.19, respectively. In addition, the z-score in assay [8] was 8.37 (active); in assay [12], -0.739 (inactive); in assay [13] it was -2.94 (inactive); in assay [14], -0.598 (inactive); in assay [16], 0.951 (inactive).

As to `CC(C)CNC(=O)[C@@H]1c2ccccc2C(=O)N(C2CCCCC2)[C@H]1c1ccc(CO)cc1`, the composite z-score in assay [1] is 0.386; in assay [2], -0.754; in assay [3], -0.0962; in assay [4], -0.305; in assay [5] it was -0.354; in [6], 1.69. Further, the composite z-score in assay [7] is 1.28; in [9], 0.0088; in assay [10] it was 0.0497; in [11] it was 0.933; in assay [15], 3.03; in [17], -0.137. Besides, the values for the composite z-score in [18], in assay [19] and in [20] were -0.369, -0.358 and -0.218, respectively. For the same molecule, the z-score is -1.8 (inactive) in assay [8]; -0.417 (inactive) in [12]; -0.641 (inactive) in assay [13]; -0.812 (inactive) in [14]; 3.31 (inactive) in [16].
